TrxR1 substrate = qHTS Assay for Substrates of Mammalian Selenoprotein Thioredoxin Reductase 1 (TrxR1): qHTS | Thioredoxin reductase 1, cytoplasmic (Rattus norvegicus), O89049 | purified TrxR1 substrate turnover, NADPH consumption readout | Potency, µM (titrated, usually from 114 µM), inactives show top-dose activity change, negative = substrate turnover | 0.01% of 390,000 active | AID 588456, 2011; also: potency is read from the fitted curve at half-maximal effect; nearly all actives have a fitted effect of over 50% in size
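Rat TrxR1, dispensed at 90 nM, was prereduced with 400 uM NADPH (final) for 5 min at ~22 deg C, then incubated with compound 15 min before 400 uM selenite. A first-read NADPH fluorescence drop versus no-compound background flagged substrates.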
CtBP-E1A inh = qHTS Assay for Inhibitors of the CtBP/E1A Interaction. CtBP / adenovirus E1A interaction (AlphaScreen). activity change, % (no concentration beside the values). AlphaScreen GST-E1A/His-CtBP binding, 1536-well; stronger effect = lower value. 0.49% of 340,000 active; in the data active = activity change below about -65%; inconclusive = mostly about -30% to -63%
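Protein mix (5X: 125 nM each GST-E1A, His-CtBP) was incubated with pinned compound 2 h at 37 deg C in dark, in 50 mM Tris pH 8.0 buffer with 300 mM NaCl. Glutathione donor and nickel acceptor beads followed; AlphaScreen signal read after 1 h.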
GALK inh = qHTS Assay for Inhibitors of Human Galactokinase (GALK) | 0.007% of 270,000 active | P51570 | Potency, µM (top dose mostly 57.5 µM), inactives show at the highest dose activity change, negative = inhibition, hits mostly inhibitors | AID 1868, 2009 | Purified GALK, Kinase-Glo residual ATP luminescence; also: potency is read from the fitted curve at half-maximal effect
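Kinase-Glo Plus luminescence measured ATP left after a 1 h room-temperature reaction. The reaction used 5 nM GALK, 100 uM galactose and 35 uM ATP at pH 8.0 (20 mM HEPES, 5 mM MgCl2, 60 mM NaCl, 1 mM DTT, 0.01% BSA).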
rTrxR1 inhibitor = qHTS Assay for Inhibitors of Mammalian Selenoprotein Thioredoxin Reductase 1 (TrxR1): qHTS. 1% of 390,000 active. recombinant rTrxR1, NADPH fluorescence consumption, selenite substrate. AID 588453, 2011. Potency, µM (titrated, usually from 114 µM), inactives show at the highest dose activity change, negative = inhibition, actives largely listed as inhibitors; also: potency is read from the fitted curve at half-maximal effect; nearly all actives have a fitted effect of over 65% in size
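Rat TrxR1 (90 nM in the dispensed reagent) was pre-reduced with 400 uM NADPH for 5 min at room temperature, then incubated with compound for 15 min. After 400 uM selenite was added, NADPH fluorescence (Ex 340/Em 450 nm) was followed for 8 min.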
Six1-Eya2 inh = qHTS Assay for Inhibitors of the Six1/Eya2 Interaction; 0.56% of 360,000 active; Homeobox protein SIX1 (Homo sapiens) + Protein phosphatase EYA2 (Homo sapiens), …; AlphaScreen GST-Six1/His-Eya2 binding, biochemical; stronger effect = lower value; activity change, % (concentration not given with the values); AID 651725, 2012; in the data active = activity change below about -65%; inconclusive = mostly about -30% to -63%
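Six1/Eya2 binding was read as AlphaScreen signal after compounds were pinned into GST-Six1 plus His-tagged Eya2 (5X stock 250/500 nM) in pH 8.0 Tris/NaCl/TCEP buffer, beads added, then incubated 1 h, 37 C, dark.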
Eya2 phos inh = qHTS Assay for Inhibitors of the Phosphatase Activity of Eya2. Protein phosphatase EYA2 (Homo sapiens), O00167. recombinant Eya2, OMFP fluorescence dephosphorylation (OMFP is methylfluorescein phosphate). AID 488837, 2010. 0.006% of 330,000 active. Potency, µM (series often up to 76.9 µM), for inactives: at the top dose activity, negative = inhibition, most hits filed as inhibitors; also: potency is read from the fitted curve at half-maximal effect
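Eya2 (0.2 uM) preincubated 10 min at ambient with compound, then OMFP substrate added at 50 uM; 10 min reaction in 50 mM HEPES pH 7.5, 50 mM NaCl, 5 uM MgCl2, 0.05% BSA, 1 mM DTT. Fluorescence read at Ex 485/Em 525 nm.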
* marks the source's active call; other numbers are inactive results; u = inconclusive; x = no result shown; ! = not confirmed by another sample; [ ] = another dose, or the depositor's remark. This is a sample that favours compounds with a hit; in the whole collection about 1.5% have one here. Unless noted, calls follow the shape of the dose curve; as a rule, active = well fitted curve in the direction sought with a large enough effect; inconclusive = small, poorly fitted or top-dose-only effect, or another doubt; inactive = no such curve, though single readings can be large; an effect the other way counts as inactive or inconclusive. % is scaled to controls: 0 for no effect and ±100 for the full control effect.

SMILES	TrxR1 substrate	CtBP-E1A inh	GALK inh	rTrxR1 inhibitor	Six1-Eya2 inh	Eya2 phos inh
O=C(NNS(=O)(=O)c1ccccc1)c1cccnc1	3%	9	-3%	17%	0	11%
CCCNC(=O)COC(=O)c1ccccc1C(=O)c1ccc(Cl)c([N+](=O)[O-])c1	4%	0	3%	50µM*	-14	-4%
CC(C)(C)NS(=O)(=O)c1ccc(CCC(=O)NCc2ccco2)cc1	5%	-4	3%	u	7	-7%
Nc1nnnn1/N=C/c1ccc(Br)cc1	3%[57.1 µM]	7	0%	5%	5	5%
CCN(CC)S(=O)(=O)c1ccc(OC)c(NC(=O)/C=C/c2ccco2)c1	-4%	1	0%	18µM*	-4	-9%
O=C(CCc1nc2cccnc2n1Cc1cccs1)Nc1cccc(C(F)(F)F)c1	-7%	x	x	4%	x	x
COc1ccc(NC(=S)NC(NC(=O)CCl)C(Cl)(Cl)Cl)c([N+](=O)[O-])c1 (stereo not given)	1%	x	0%	10µM*	-3	5%
O=c1ccc(N=Nc2ccccc2)ccc1O	-18%[57.1 µM]	u	12%	-31%[57.1 µM]	u	u
Cc1[nH]c(N=Nc2ccccc2)nc1N=Nc1ccccc1	-6%	-66*	-1%	4%	u	4%
O=C(N/N=C/c1cc(Cl)ccc1O)c1ccccc1Br	-6%	-90*	1%	8%	-70*	-14%
O=C(Nc1ccc(-c2nc3ncccc3o2)cc1)c1ccco1	29%	-20	-3%	40µM*	-7	10%
CC1=C/C(=N\N=C2\NC(=O)C(CC(=O)Nc3ccccc3)S2)CC(C)(C)C1 (stereo not given)	-9%	x	-2%	11%	0	-4%
Cc1c(/C=N/NC(=O)c2ccc(O)cc2)c2ccccn2c1C(=O)c1ccc(F)cc1	-13%	-78*	-1%	13%[57.1 µM]	-70*	0%
O=C(CCN1CCCC1)c1cccs1	5%[57.1 µM]	11	-2%	0.4µM*	2	16%
Cn1c(=O)c(Nc2ccc(O)cc2)c2c3c(cccc31)C(=O)c1ccccc1-2	-16%	-73*	-4%	-29%	-77*	-6%
CCCCn1c(N)c(N(CCOC)C(=O)C2CCN(c3ncnc4sc(C)c(C)c34)CC2)c(=O)[nH]c1=O	-2%[57.1 µM]	-90*	x	-2%[57.1 µM]	2	1%
Nc1nnc(CC(=O)N/N=C/c2cccc([N+](=O)[O-])c2)s1	-7%	11	-1%	u	-18	-2%
Cc1ccc(S(=O)(=O)CNC(=S)c2cccc(Cl)c2)cc1	4%	5	0%	14µM*	1	2%
Cc1ccc(NC(=O)C(C)Sc2nc(-c3ccccc3)c(C#N)c(=O)[nH]2)c(C)c1 (stereo not given)	8%	x	x	23%	x	x
Nc1nc(Sc2ccc([N+](=O)[O-])c3nonc23)c2[nH]cnc2n1	-32%	3	x	1.3µM*	u	x
CCCn1c(=O)c2[nH]c(-c3ccc(S(=O)(=O)O)cc3)nc2n(CCC)c1=O	629%[57.1 µM]	-18	x	22µM*!	-1	10%
Cc1nc(SCC(=O)N(C)Cc2ccco2)c2c(C)c(C)sc2n1	-7%	-8	2%	22µM*	-13	12%
COc1cccc(CNc2ccc(N3CCC(C)CC3)cc2)c1OC	6%[57.1 µM]	-70*	3%	-28%[57.1 µM]	-72*	-8%
Cc1ccc(-c2cc(C(=O)NCc3ccccc3)c3c(-c4ccc(C)cc4)[nH]nc3n2)cc1	9%[57.1 µM]	x	x	20%[57.1 µM]	x	x
CCCN(CCC)c1ccc(/C=C/c2ccnc3ccccc23)cc1	-6%	x	x	26%	x	x
COc1ccc(OC)c2c(C)ccnc12	4%	x	x	12%	x	x

High-throughput results deposited in PubChem BioAssay by National Center for Advancing Translational Sciences (NCATS).
